Screens as filed in PubChem.
An excerpt weighted towards active compounds, which were near 3.8% of everything screened.
ATXN2 expr inh: ATXN2 expression inhibition; HEK-293 ATXN2-luciferase reporter, luminescence, 24 h; Potency, µM (top dose mostly 57 µM), for inactives: at the top dose activity change, negative = inhibition, actives largely listed as inhibitors; actives 0.72% (n = 360,000); note: % is set by controls: 0 for no effect and ±100 for the full control effect; nearly all actives have a fitted effect of over 55% in size
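ATXN2-luciferase reporter cells (luciferase flanked by upstream and downstream ATXN2 gene portions) were treated 24 h at 37 °C with compounds at up to 57 uM. SteadyGlo luminescence gave expression; GF-AFC fluorescence gave viability.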
S2 tox: viability counter-screen for ATXN expression inhibitors; S2 cells (HEK-293 line with an ATXN2-luciferase reporter) viability, CellTiter-Fluor protease fluorescence, 24 h; Potency, µM (doses to about 56.7 µM), actives largely listed as cytotoxic; actives 0.49% (n = 400,000); AID 651635; note: nearly all actives have a fitted effect of over 40% in size
HT1080 IDH1KD tx: toxicity to HT-1080 IDH1 knockdown cells (counter line). HT-1080 IDH1 knockdown viability, ATP luminescence, 48 h. Potency, µM (highest dose often 46.1 µM), inactives show at the highest dose activity, negative = toxicity, most hits filed as cytotoxic. actives 2% (n = 360,000);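 note: 0% = DMSO wells and -100% = cell-free medium wells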
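IDH1KD HT-1080 cells, 750/well, RPMI + 5% FBS; compound pinned after 2 h settling; 48 h, 37 °C; CellTiter-Glo luminescence; % activity normalised to DMSO and no-cell wells; curves fitted, classed by r2 and efficacy.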
TGFb SMAD3 inh: TGF-b pathway inhibition | Potency, µM (titrated, usually from 46.1 µM), for inactives: at the top dose activity, negative = inhibition, actives largely listed as inhibitors | actives 1.2% (n = 410,000) | HepG2 CAGA-GFP TGF-b/SMAD3 reporter, GFP fluorescence, 18 h; TGF-beta stimulated, 500 pg/mL final; note: % is set by controls: 0 for no effect and ±100 for the full control effect; nearly all actives have a fitted effect of over 65% in size
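Inhibition of TGF-beta-driven CAGA-GFP reporter expression in HEPG2 cells is measured by cellular GFP fluorescence after 18 h stimulation with 500 pg/mL recombinant TGF-beta in 1% FBS medium at 37 degrees C.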
HT1080NT lethal: kills 2HG-producing HT-1080-NT fibrosarcoma cells | HT-1080-NT fibrosarcoma viability, CellTiter-Glo ATP luminescence, 48 h | Potency, µM (top dose mostly 46.1 µM), for inactives: top-dose activity, negative = less viability, hits mostly cytotoxic | actives 1.6% (n = 360,000);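 note: NT is the 2HG producing partner of a matched IDH1 knockdown line; 0% = DMSO-treated cells and -100% = media-only wells without cells; nearly all actives have a fitted effect of over 55% in size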
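Toxicity toward the 2HG-producing NT line was scored as %Activity, normalised to DMSO and no-cell wells, from CellTiter-Glo luminescence after 48 hours' treatment.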
HepG2 viability: kills HepG2 cells in TGF-b inhibitor counter-screen; HepG2 CAGA-GFP viability, ATP luminescence, 18 h; Potency, µM (series often up to 46.1 µM), for inactives: at the top dose activity change, negative = cytotoxicity, hits mostly cytotoxic; actives 0.76% (n = 410,000)
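CellTiter-Glo luminescence gave cytotoxicity after 18 hours at 37 degrees C. The cells were HepG2 CAGA-GFP in 1% FBS DMEM, stimulated with 500 pg/mL TGF-beta after compound addition. %Activity was normalised to no-cell wells (complete cell-killing) and DMSO (no toxicity), and curves were fitted and classified.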
* marks the source's active call; other numbers are inactive results; i = inactive; u = inconclusive; x = no result shown; ! = not active in a repeat; [ ] = remark or other dose. Calls come from the whole dose curve; as a rule, active = well fitted curve in the direction sought with a large enough effect; inconclusive = small, poorly fitted or top-dose-only effect, or another doubt; inactive = no such curve, though single readings can be large; an effect the other way counts as inactive or inconclusive. Potency is the fitted concentration of half-maximal effect.

SMILES	ATXN2 expr inh	S2 tox	HT1080 IDH1KD tx	TGFb SMAD3 inh	HT1080NT lethal	HepG2 viability
Cc1ccc2cccc(NC(=S)NC(=O)c3ccn(C)n3)c2n1	-11%	i	7.9µM*	-27%	7.9µM*	-29%
Cc1csc(NC(=O)CSc2nc3[nH]c(=O)cc(O)c3s2)n1	-30%	u	5.2µM*	u	5.8µM*	24%
CCOc1ccc(CN2CCC(C(=O)Nc3cccc(-c4ccn[nH]4)c3)CC2)cc1Cl	u	u	u	u	18µM*	-72%
O=C(Nc1cccc(F)c1)c1cc(S(=O)(=O)NCCC2=CCCCC2)ccc1F	-36%	u	u	u	u	14µM*
Cc1nc2c3ccccc3nc(NNC(=O)CCC(=O)N3CCN(c4cc(Cl)ccc4C)CC3)n2n1	-23%	i	x	u	x	-24%
O=C(CS(=O)(=O)c1cccc2nsnc12)N1CCN(c2ccccc2)CC1	-4%	i	x	-6%	x	-7%
COc1ccc2c(C)cc(=O)oc2c1	10%	i	5%	21%	27%	-2%
CN(Cc1c(F)cccc1Cl)C(=O)c1cccc(S(=O)(=O)N2CCN(Cc3ccccc3)CC2)c1	-10%	i	-2%	u	-4%	-16%
COC(=O)c1ccccc1C(=O)NCC1Cc2cc(-c3nc(C)cnc3C)ccc2O1 (stereo unspecified)	x	i	x	x	x	x
COc1cc(-c2coc3c(C(=O)Nc4ccc(C(C)C)cc4)cccc23)ccc1O	-16%	i	21µM*	u	u	-61%
CCN1/C(=C/c2ccc3cc(C)ccc3[n+]2CC)Sc2cc(C)c(C)cc21	u	u	12µM*	85%	18µM*	-13%
Cc1cc(Nc2cccc([N+](=O)[O-])c2)c2ccccc2n1	-12%	i	u	-15%	-24%	-20%
CN1CCN(c2ccc(NC(=O)COc3ccccc3Cl)cc2)CC1	-7%	i	-3%	4%	2%	-34%
O=C(O)[C@H]1O[C@H](Oc2cc3oc(-c4ccccc4)cc(=O)c3c(O)c2O)[C@H](O)[C@@H](O)[C@H]1O	-19%	x	x	x	x	x
CCOC(=O)c1c(C)c(C(=O)Nc2ccc(N(C)C)cc2)c(C)n1CC	54%	i	7.1µM*	-19%	8.9µM*	2%
CCc1cccc2c(C(=O)CN3C(=O)N(C)C4(CCCCC4)C3=O)c[nH]c12	-7%	i	16µM*	u	18µM*	-48%
O=c1c2cc(Cl)ccc2[nH]c(=S)n1Cc1ccco1	-8%	i	11µM*	25%	7.9µM*	-5%
COc1ccc(S(=O)(=O)Nc2cccc(-c3ccc(N4CCC(C)CC4)nn3)c2)c(OC)c1	30%	u	x	-16%	x	-4%
COc1ccccc1-c1cc(C(F)(F)F)nc(S(=O)(=O)CCCC(=O)NCc2ccc(F)cc2)n1	u	x	16µM*	u	9.2µM*	14µM*
N#CC1=C(N)C2=CCCC[C@H]2[C@H](c2cccc(F)c2)C1(C#N)C#N	-10%	i	16µM*	u	u	1%
COc1cc(C#Cc2c(-c3cncn3C)n(C)c3ccc(-c4ccc(OC)nc4)cc23)cc(OC)c1	28µM*	u	-7%	u	-22%	-30%
COc1cc(C)c(C2NC(=O)c3ccccc3N2)cc1C (stereo unspecified)	-6%	u	u	u	5.8µM*	-31%
COc1ccc(C2=C(C)C(=NCc3ccc(OC(C)C)cc3)NS2(=O)=O)cc1	13%	i	x	-10%	x	-9%
O=C1Nc2cc(C(=O)NCCCN3CCCC3)ccc2S/C1=C/c1ccccc1F	x	u	4%	u	8%	-73%
O=c1c2ccccc2sc2nc(C3CCCCC3)n(Cc3ccco3)c(=O)c12	8%	u	-26%	0%	14%	-1%
SMILES	ATXN2 expr inh	S2 tox	HT1080 IDH1KD tx	TGFb SMAD3 inh	HT1080NT lethal	HepG2 viability
COC(=O)[C@@H]1CCCN1Cc1ccc2c(c1)CN(Cc1cccc(Cl)c1)CCO2	x	i	x	x	x	x
CCCCn1c(SCC(=O)Nc2cc(NC(=O)c3ccco3)ccc2C)nc2ccccc2c1=O	u	u	11µM*	-3%	u	-11%
CC(C)C[C@H]1CNC(=S)N1C[C@H]1CCCN1C[C@H](Cc1ccccc1)N1C[C@H](Cc2ccc(O)cc2)N(CC2CCCCC2)C1=S	u	u	16µM*	11µM*	15µM*	-38%
Cc1cnc(SCc2ccccn2)nc1C1CCCN(C(=O)c2ccc3c(c2)OCO3)C1 (stereo unspecified)	x	i	x	x	x	x
Cc1c(CCOC(=O)C23CC4CC(CC(C)(C4)C2)C3)sc[n+]1Cc1ccccc1	-31%	i	23µM*	u	u	-38%
COc1cccc(NC(=O)Cn2cc(C=O)c3ccccc32)c1	-16%	i	-14%	u	-26%	-49%
C[C@@H](C[C@@H](O)[C@H](O)C(C)(C)O)[C@@H]1CC[C@]2(C)C3=CC[C@H]4C(C)(C)C(=O)CC[C@]4(C)[C@H]3CC[C@@]12C	u	x	4%	11µM*	1%	11µM*
CC(=O)c1cccc(Nc2ncnc3c2cnn3C)c1	x	x	x	-17%	x	-15%
O=C(Nc1nc2nc(-c3ccccc3)cc(-c3ccccc3)n2n1)c1ccco1	11%	i	26µM*	-5%	u	-22%
O=C(CCCN1C(=O)/C(=C/c2ccccc2)SC1=S)Nc1cccc(O)c1	x	u	-24%	14µM*	-27%	-67%
COc1cc(=O)n2c(c1C(=O)NCc1ccco1)CCN(C(=O)c1ccccc1-c1ncc[nH]1)CC2	x	i	x	x	x	x
COc1ccc(C(=O)Nc2cccc(-c3cc4ccccc4oc3=O)c2)cc1[N+](=O)[O-]	-12%	i	u	u	16µM*	-26%
Cc1ccc(S(=O)(=O)N(C)C[C@@H]2Oc3ccc(NC(=O)CCC(F)(F)F)cc3CC(=O)N([C@@H](C)CO)C[C@@H]2C)cc1	-14%	i	4.6µM*	u	2.1µM*	-1%
Cc1cc(C)c(NS(=O)(=O)c2cccc3cccnc23)c(C)c1	-25%[11.3 µM]	i	15%	0%	-5%	-3%
CCc1nc2sc3ccccc3c(=O)c2c(=O)n1Cc1ccco1	116%	i	26µM*	-3%	u	-8%
COc1ccc(CC(N)c2csc(Nc3cc(NCc4ccco4)ncn3)n2)cc1 (stereo unspecified)	u	u	u	u	u	11µM*
C/C(=N\NC(=O)c1cc(-c2ccncc2)nc2ccccc12)c1ccc(N2CCOCC2)cc1	x	i	10µM*	0%	21µM*	-4%
C[C@@H]1CCN(C(=O)CC#N)C[C@H]1N(C)c1ncnc2[nH]ccc12	33%	x	x	x	x	x
